Out of some 310,000 compounds screened, about 14,000 (4.5%) showed an effect of 50% or more. Effects have a minus sign here. What follows is part of a selection rich in strong results, with near analogues and random picks from the rest.
Molecular target: human ether-à-go-go-related gene (hERG) potassium channel (human, UniProt Q12809)
Assay: primary screen, population patch clamp on CHO cells stably expressing hERG; higher = less effect of the substance
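Also: peak tail current of the secondary pulse compared with the same well before compound.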

Sequence of human ether-à-go-go-related gene (hERG) potassium channel (Q12809 whole entry, looked up): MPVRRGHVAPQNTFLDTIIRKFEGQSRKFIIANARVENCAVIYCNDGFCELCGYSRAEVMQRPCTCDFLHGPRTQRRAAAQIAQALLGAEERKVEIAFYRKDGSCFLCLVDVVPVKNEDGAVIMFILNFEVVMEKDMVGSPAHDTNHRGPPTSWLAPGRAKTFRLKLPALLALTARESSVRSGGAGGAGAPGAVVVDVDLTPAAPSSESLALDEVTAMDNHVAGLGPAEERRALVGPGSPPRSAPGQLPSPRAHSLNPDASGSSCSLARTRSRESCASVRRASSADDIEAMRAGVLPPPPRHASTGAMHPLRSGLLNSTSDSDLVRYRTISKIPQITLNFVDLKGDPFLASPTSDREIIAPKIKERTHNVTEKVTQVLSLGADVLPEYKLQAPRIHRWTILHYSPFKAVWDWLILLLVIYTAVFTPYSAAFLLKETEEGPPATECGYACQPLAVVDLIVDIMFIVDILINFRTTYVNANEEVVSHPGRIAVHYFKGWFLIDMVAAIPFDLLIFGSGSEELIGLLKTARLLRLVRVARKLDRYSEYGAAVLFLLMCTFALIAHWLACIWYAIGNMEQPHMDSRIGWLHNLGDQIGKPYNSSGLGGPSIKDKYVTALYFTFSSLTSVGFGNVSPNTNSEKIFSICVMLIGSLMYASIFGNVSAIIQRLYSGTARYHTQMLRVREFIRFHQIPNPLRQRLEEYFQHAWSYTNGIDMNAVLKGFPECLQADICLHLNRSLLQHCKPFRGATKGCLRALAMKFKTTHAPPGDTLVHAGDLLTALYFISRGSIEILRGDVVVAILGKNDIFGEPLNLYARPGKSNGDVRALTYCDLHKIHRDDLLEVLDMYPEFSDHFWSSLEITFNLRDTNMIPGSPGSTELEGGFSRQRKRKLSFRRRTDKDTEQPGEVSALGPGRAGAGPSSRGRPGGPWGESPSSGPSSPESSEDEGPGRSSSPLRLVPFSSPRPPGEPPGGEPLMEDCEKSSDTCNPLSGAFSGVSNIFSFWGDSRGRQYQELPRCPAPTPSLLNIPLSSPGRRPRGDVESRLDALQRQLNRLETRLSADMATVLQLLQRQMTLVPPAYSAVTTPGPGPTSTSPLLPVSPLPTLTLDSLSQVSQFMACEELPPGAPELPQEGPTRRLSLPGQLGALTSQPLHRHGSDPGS

SMILES	hERG current change (%, negative = inhibition) at 10uM [%]
O=C(NNC(=O)c1cnccn1)c1ccc(Cl)cc1	10.1
CN1CCN(c2nc(-c3ccc(C(C)(C)C)cc3)nc3ccccc23)CC1.Cl	-2.05
CN(C)c1nc(N(C)C)nc(N(C#N)CCCl)n1	8.89
N#CC(C(=O)OC1CCCCC1)c1nc2ccccc2nc1N1CCOCC1 (stereo not drawn)	-36.8
COc1ccc(/C(O)=C2\C(=O)C(=O)N(CCN(C)C)C2c2cc(OC)c(OC)c(OC)c2)c(C)c1 (stereo not drawn)	3.79
O=C(CCC(=O)c1cccs1)NCc1cccc(C(F)(F)F)c1	-7.88
CCCOP(=O)(c1ccc(N(C)C)cc1)C(O)c1ccc(Cl)cc1Cl (stereo not drawn)	-54.9
COc1ccc(Cl)cc1NC(=O)CN(C)Cc1ccc(OC)c(OC)c1	-9.72
Cc1nc(Nc2cccc(C(C)O)c2)c2nnn(Cc3ccc(F)cc3)c2n1 (stereo not drawn)	5.08
CC(Oc1ccc(Br)cc1)C(=O)NC1CCN(Cc2ccccc2)CC1 (stereo not drawn)	-80.4
Cn1c(SCC(=O)N/N=C/c2ccc(O)c(O)c2)nc2ccccc21	4.68
COC(=O)C1=C(C(=O)OC)SC2(S1)C(C(=O)OC)=C(C(=O)OC)SC1=C2c2cc(C)ccc2NC1(C)C	14.3
Cc1ccc2nc(SCC(=O)Nc3ccc4c(c3)CCC4)[nH]c2c1	8.84
COC(=O)CCC(=O)N1CCCC(C(=O)c2ccc(Cl)cc2C)C1 (stereo not drawn)	-5.75
CC1CN(C(=O)CSc2nc(-c3ccccc3)cs2)CC(C)O1 (stereo not drawn)	3.57
CCNC(=S)NC1CC2CCCC(C1)N2Cc1ccc(C)cc1 (stereo not drawn)	-48.1
CCCN1CCN(c2ccc(S(N)(=O)=O)cc2[N+](=O)[O-])CC1	-31.4
O=C(CSc1nncc2ccccc12)Nc1ccc(C(=O)O)cc1	10.6
O=C(CN1CCN(S(=O)(=O)c2ccc(F)cc2)CC1)c1ccc(O)c(O)c1	-34.9
COc1ccc(C(=O)Nc2ccc(S(=O)(=O)N3CCCCC3C)cc2)c(OC)c1OC (stereo not drawn)	-6.46
Cc1ccc(-c2noc(CSc3ccccc3)n2)cc1	10.2

SMILES	hERG current change (%, negative = inhibition) at 10uM [%]
Cn1nc(C(=O)N2CCN(S(=O)(=O)/C=C/c3ccccc3)CC2)c2ccccc2c1=O	-65.1
O=C(Cc1ccc([N+](=O)[O-])cc1)N1CCN(c2ccc([N+](=O)[O-])cc2)CC1	-73.7
Cl.c1ccc2c(c1)oc1c(N3CCOCC3)ncnc12	9.53
COc1ccc(C2c3ccc4ccccc4c3Oc3ncn(CCN(C)C)c(=N)c32)cc1 (stereo not drawn)	-77.2
COc1ccc(NC2c3ccccc3C(=O)N2Cc2ccc3c(c2)OCO3)cc1 (stereo not drawn)	-17.7
O=C1NC(=O)[C@]2(Cc3ccccc3N3CCN(c4ccccc4)CC32)C(=O)N1c1ccccc1 (stereo partly drawn)	-7.93
COc1ccc(N(CC(=O)Nc2cc(OC)c(OC)cc2C(=O)O)S(=O)(=O)c2c(C)noc2C)cc1	15.9
O=C(NC1CCCC1)C1CC(=O)N(CCc2ccccc2)C1 (stereo not drawn)	9.66
CCOC(=O)N1CCN(CC(=O)Nc2ccc(Oc3ccccc3)cc2)CC1	-50.1
Br.Cc1cccc(N2C(=O)SC(SC(=Nc3ccccc3)Nc3ccccc3)C2=O)c1 (stereo not drawn)	15.3
CC(=O)OC[C@H]1O[C@@H](n2ccc(=O)[nH]c2=S)C(OC(C)=O)C1OC(C)=O (stereo partly drawn)	-4.01
CN(Cc1ccc(F)cc1)C(=O)c1cccc(NS(=O)(=O)c2ccccc2)c1	-13.4
CCCCn1c(N)c(N(CC(C)C)C(=O)C2CC(=O)N(CCc3ccccc3)C2)c(=O)[nH]c1=O (stereo not drawn)	7.09
OCCN1CCN(c2ncnc3c2sc2nc(N4CCOCC4)c4c(c23)CCC4)CC1	-22.1
C=CCn1c(NCc2ccccc2)nc2ccccc21	-26.4
CCc1nc(SCc2cccnc2)c2c(=O)n(C)c(=O)n(C)c2n1	-10.7
CCCCC[C@H]1CN(C2CCCCC2)C(=O)[C@@H]1CC(=O)NCc1ccccc1	-67.7
COc1ccccc1C1CC(c2ccccc2)=NN1S(=O)(=O)c1ccccc1 (stereo not drawn)	12
COC(=O)[C@H](CCSC)NC(=O)NC1CCN(Cc2ccccc2)CC1	-12.9
Cc1nc([N+](=O)[O-])c(SCC(O)CCl)n1Cc1ccc(Cl)cc1 (stereo not drawn)	-59.9
Br.CCn1c2c(c(=N)c3c1CCC3)CCC2	0.642

SMILES	hERG current change (%, negative = inhibition) at 10uM [%]
CCOc1ccc(NC(=O)CN(C)C(=O)c2cc(-c3ccc(OC)cc3)nc3ccccc23)cc1OCC	-2.15
C=CCc1ccc(OCC(O)CN2CCN(Cc3ccc(Cl)cc3)CC2)c(OC)c1.Cl (stereo not drawn)	-75.7
OC(COc1ccc(Cl)cc1Cl)Cn1ccnc1 (stereo not drawn)	9.67
Oc1ccc(-c2nnc(Nc3ccccc3)c3ccccc23)cc1	-58.9
Cc1ccc(C(=O)NCCc2cccs2)cc1	7.84
CCN(CC)CCNC(=O)c1cc2ccccc2nc1Cl	43.4
O=C1c2ccccc2C(O)(Cc2ccccc2)N1Cc1ccco1 (stereo not drawn)	10.1
O=C(Nc1ccccc1)N1CCN(c2ccc(F)cc2)CC1	-7.74
CCn1c(N2CCN(S(=O)(=O)c3ccc(Cl)cc3)CC2)nc2ccccc21	-48.4
O=C(COC(=O)c1ccccc1C(=O)c1ccccc1)NCCc1ccccc1	-64.8
O=C(c1cc(=O)[nH]c2ccccc12)N1CCN(c2ccccc2)CC1	2.12
CCN1CCN(c2c(Cl)cccc2NC(=O)c2ccc([N+](=O)[O-])o2)CC1	-73.9
O=C(Nc1cccn(Cc2ccc(F)cc2)c1=O)NC1CCCCC1	-36.2
CC1CCCCN1C(=O)COC(=O)C1CCN(S(=O)(=O)c2c(Cl)cccc2Cl)CC1 (stereo not drawn)	-56.4
Br.COc1ccc(C(=O)CN2CCCCC2)cc1	7.07
CCn1c(CCNC(=O)c2ccc(OC)cc2)nnc1SCc1ccc(Cl)cc1Cl	-65.6
O=C(Nc1cccnc1)C1CCCN(c2ncnc3c2nc2n3CCCCC2)C1 (stereo not drawn)	-36
N#CCC(=O)NNC(=S)NC(=O)C(c1ccccc1)c1ccccc1	5.41
CNS(=O)(=O)c1cc(OC)ccc1OC	13.2
CC(=O)O[C@@H]1/C=C/[C@](C)(O)C[C@@H](C)C/C=C/[C@H]2[C@H](O)C(C)=C(C)[C@H]3[C@H](Cc4ccccc4)NC(=O)[C@@]123	-15.4
COC(=O)C1=C(c2ccc(F)cc2F)C[C@@H]2CC[C@H]1N2C(=O)NC1Cc2ccccc2C1	-16.9

SMILES	hERG current change (%, negative = inhibition) at 10uM [%]
COc1ccc(N2C(=O)CSCC2=O)cc1OC	8.4
CCCCOc1ccc(NC(=O)C(=O)NCCC2=CCCCC2)cc1	2.25
O=C(NC1CCS(=O)(=O)C1)c1ccc(S(=O)(=O)N2CCCC2)cc1 (stereo not drawn)	9.83
O=C(CCCc1nc(-c2ccc(Cl)cc2)no1)NC1CCCC1	-1.19
CCCc1nnc(NC(=O)c2c(O)c3cccc4c3n(c2=O)CCC4)s1	-2.48
Cc1cccc(Cl)c1NC(=O)N1CCN(c2ccnc3cc(Cl)ccc23)CC1	-16.8
O=C(NCc1ccc2c(c1)OCO2)C1CCC(=O)N1C1CCCCC1 (stereo not drawn)	-9.26
COC(=O)CSc1nc(NC(C)=O)nc(C)c1Br	9.72
O=C(Nc1ccc(N2CCCC2)cc1)c1ccc(Br)o1	-20.8
C/C(=N\NC(=O)c1ccccn1)c1ccc(Cl)cc1	5.74
COc1ccc(N2CCN(C(=O)C3CCCN(S(=O)(=O)c4ccc(F)cc4)C3)CC2)cc1 (stereo not drawn)	-39.2
CCC1Oc2ccc(C)cc2N(CC(=O)NCCC2=CCCCC2)C1=O (stereo not drawn)	-16
CCOC(=O)c1cccc(NC(=O)CSc2nnc(-c3ccncc3)n2CCCOC)c1	-50.4
Cc1c(Cl)cccc1NC(=S)N1CCN(Cc2ccccc2)CC1	-3.12
COc1ccc2cc(-c3ccccc3)ncc2c1	5.65
CCOc1ccc2c(c1)sc(N)[n+]2Cc1cc(C)cc2cccnc12.[Br-]	-74.9
Cc1ccc(-c2csc(NC(=O)c3cc([N+](=O)[O-])ccc3N3CCOCC3)n2)cc1	15.4
O=C(CN1C(=O)NC2(CCCC2)C1=O)N1CCN(S(=O)(=O)c2cccc(C(F)(F)F)c2)CC1	-5.43
Nc1nnc(/C=C/c2ccccc2Cl)s1	12.1
Cc1ccc(NC(=O)/C(=C\c2cccs2)NC(=O)c2ccccc2)cc1	-3.84
Cc1cc(C)c(C#N)c(N2CCN(C(=O)C3COc4ccccc4O3)CC2)n1 (stereo not drawn)	-75.4

— PMC4336329 (PLoS ONE, 2015)
